Bioassay records: PubChem BioAssay, several laboratories
This is a sample that favours compounds with a hit; in the whole collection about 3.9% have one here.
CCHFV vOTU inh – CCHFV vOTU protease inhibition. inhibition, % at 11.5 µM. Pep-AMC fluorescence. actives 0.55% (n = 370,000); in the data active = inhibition above about 30%
Mtb FBA inh – Mtb fructose-bisphosphate aldolase inhibition | P9WQA3 | purified M. tuberculosis FBA, fluorescence read-out | inhibition, % at 1 µM | actives 2.3% (n = 360,000) | AID 588726
Target sequence (P9WQA3 whole entry, looked up): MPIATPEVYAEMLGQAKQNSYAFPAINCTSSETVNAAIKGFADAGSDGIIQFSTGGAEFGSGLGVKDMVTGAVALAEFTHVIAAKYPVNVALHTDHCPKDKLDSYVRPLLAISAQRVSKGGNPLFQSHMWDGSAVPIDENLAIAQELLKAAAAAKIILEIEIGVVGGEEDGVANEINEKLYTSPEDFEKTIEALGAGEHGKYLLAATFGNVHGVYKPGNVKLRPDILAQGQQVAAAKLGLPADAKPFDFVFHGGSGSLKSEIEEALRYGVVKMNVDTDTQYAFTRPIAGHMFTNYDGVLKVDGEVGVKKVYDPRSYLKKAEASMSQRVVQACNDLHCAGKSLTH
BH1578 lux ind – quorum light induction in luxS cqsA deficient V. cholerae; actives 0.16% (n = 350,000); activation, % at 18.7 µM; V. cholerae BH1578 lux reporter, luminescence, 6 h; in the data active = activation mostly above about 9.7%, no sharp cut-off
GDH-TPI counter-1 – inhibits GDH-TPI coupling enzymes, artifact for Mtb FBA screen | GDH-TPI coupled enzyme counterscreen, NADH absorbance | inhibition, % at 4.8 µM | actives 1.2% (n = 360,000) | AID 588335; in the data active = inhibition above about 30%
Mtb FBA confirm – confirmation of M. tuberculosis fructose-bisphosphate aldolase inhibitors; purified M. tuberculosis FBA, fluorescence read-out; shares compounds with Mtb FBA inh; actives 78% (n = 5,600); AID 651616; inhibition, % at 1 µM
GDH-TPI counter-2 – GDH-TPI inhibition counter-screen for FBA inhibitors; shares compounds with Mtb FBA inh; GDH-TPI coupled enzyme counterscreen, fluorescence; inhibition, % at 1 µM; actives 81% (n = 5,600); in the data active = inhibition above about 10%
Large screens that a line does not name were inactive (follow-up assays come after a bar, where shown). Cut-off read from the data, not from the text of the source, unless noted: active = inhibition above about 27%; inactive = the rest.

CN(C)c1ccc(-c2ccnc3c2CC(C)(C(=O)Nc2ccc(Cl)c(C(F)(F)F)c2)O3)cc1 (stereo not drawn)	Mtb FBA inh 84.2 | Mtb FBA confirm 54.2 | GDH-TPI counter-2 40.5
CSC(=Nc1ccccc1)C(C#N)c1nc2ccccc2[nH]1 (stereo not drawn)	none
O=C(CCn1cnc2ccccc2c1=O)Nc1cccc(Cl)c1	none
COCc1cc(C)nc(NC2CC(C)(C)NC(C)(C)C2)c1C#N	Mtb FBA inh 62.1 | Mtb FBA confirm 83.1 | GDH-TPI counter-2 78.0
Cc1ccc2nc3c(c(N)c2c1)CCN3c1ccccc1	Mtb FBA inh 29.4 | Mtb FBA confirm active | GDH-TPI counter-2 active
CCCSc1nnc(-c2ccccc2NC(=O)CC)c(=O)[nH]1	none
CCOC(=O)c1[nH]c2cc3c(cc2c1NC(=O)CN1CCCC1)OCO3	Mtb FBA inh 73 | Mtb FBA confirm 76 | GDH-TPI counter-2 49
NC(=O)C1CCN(C(=O)CNC(=O)c2ccc(F)cc2)CC1	none (no result: BH1578 lux ind)
COc1cccc(/C=C/c2nc(S(=O)(=O)c3ccccc3)c(N(C)C)o2)c1	Mtb FBA inh 47 | Mtb FBA confirm 58 | GDH-TPI counter-2 44
CN(C)CCNC(=O)c1ccc(-c2cnn(C)c2)c2ccoc12	Mtb FBA inh 85.1 | Mtb FBA confirm 104.4 | GDH-TPI counter-2 94.0
COC(=O)C1=C(c2ccccc2OCc2ccccc2)C[C@@H]2CC[C@H]1N2C(=O)NCCOc1ccccc1Cl	Mtb FBA inh 46 | Mtb FBA confirm 179 | GDH-TPI counter-2 122
COC(=O)[C@@]1(Cc2ccccc2)[C@H]2C(=O)N(Cc3ccccc3)C(=O)[C@H]2[C@H]2CN=C(SC)N21	none
CC(C)Oc1cc2oc(=O)c3c(c2cc1Cl)CCC3	none
CCOCCCn1c(=NC(C)=O)c(C(=O)OCC)cc2c(=O)n3ccccc3nc21	none
Cn1nccc1C(=O)Oc1ccc(/C=N/NC(=O)c2ccccc2O)cc1	none
CN(C)/C=N/c1nc2nccc(-c3ccc(F)cc3)n2n1	Mtb FBA inh 88 | Mtb FBA confirm 62 | GDH-TPI counter-2 56
O=C(COC(=O)/C=C/c1cccc(F)c1)Nc1cccc(S(=O)(=O)NC2=NCCCCC2)c1	none
COc1cc(/C=C2\C(=O)ON=C2c2ccccc2)cc(Cl)c1O	none
CC(C)(C)C(=O)Nc1ccc(C(=O)COC(=O)c2ccccn2)cc1	none
N#Cc1cc2cc3c(cc2nc1N1CCCCC1)OCCO3	Mtb FBA inh 47 (no result: BH1578 lux ind) | Mtb FBA confirm 55 | GDH-TPI counter-2 42
COC(=O)C1C(O)=C(C=Nc2cccc3ccccc23)C(=O)CC1(C)C (stereo not drawn)	Mtb FBA inh 32 | Mtb FBA confirm 131 | GDH-TPI counter-2 93
N#CCCN(C(=O)Nc1ccc(Cl)cc1)c1ccccc1	none
N#Cc1c(N)n(CCOC(=O)c2cccc(Br)c2)c2nc3ccccc3nc12	Mtb FBA inh 44.9 | Mtb FBA confirm 49.7 | GDH-TPI counter-2 34.4
Cc1ccc(C(=O)N/C(=C\c2ccco2)C(=O)N2CC(C)OC(C)C2)cc1C (stereo not drawn)	none
CCOC(=O)N1CCN(C(=O)Nc2cccc3ccccc23)CC1	Mtb FBA inh 31.3 | Mtb FBA confirm 169.6 | GDH-TPI counter-2 155.6
O=C(Nc1sc2c(c1C(=O)O)CCCC2)c1ccc(F)cc1	none
NC1=[N+](Cc2ccccc2)C[C@H]2C(=C3CCCC[C@H]3n3c(=O)n(-c4ccccc4)c(=O)n32)N1	none (no result: Mtb FBA inh, BH1578 lux ind, GDH-TPI counter-1)
CC(Oc1ccc2ccc(=O)oc2c1)C(=O)NCC1CCC(C(=O)O)CC1 (stereo not drawn)	none
O=C1OC(c2ccc(F)cc2)=N/C1=C\c1ccc(Br)o1	none
COCc1cc(C)nc(N)c1C#N	Mtb FBA inh 29.5 | Mtb FBA confirm active | GDH-TPI counter-2 active
CCN1C(=O)/C(=C/c2ccc3c(c2)CCN3CCCCl)C(=O)NC1=S	none
CC(NC(=O)C1=CC=CN2CCS(=O)(=O)N=C12)c1ccc(Cl)cc1Cl (stereo not drawn)	Mtb FBA inh 29 | Mtb FBA confirm 126 | GDH-TPI counter-2 95
COc1ccccc1NS(=O)(=O)c1cccc(C(=O)NCC2(N3CCCCC3)CCCCC2)c1	none
COc1ccc2c(c1)nc(-c1cccc(Br)c1)c(=O)n2C(c1ccccn1)c1nc2ccccc2[nH]1 (stereo not drawn)	Mtb FBA inh 52.8 (no result: BH1578 lux ind, GDH-TPI counter-1) | Mtb FBA confirm 67.6 | GDH-TPI counter-2 47.5
CN(C)c1ccc(-c2ccnc3c2CC(C)(C(=O)NCc2ccco2)O3)cc1 (stereo not drawn)	Mtb FBA inh 31 | Mtb FBA confirm 73 | GDH-TPI counter-2 52
CC(C)Oc1ccc(C(=O)NCc2cccnc2)cc1	none
Cc1nn2c3ccccc3n(CCN3CCCCC3)c2nc1=O	Mtb FBA inh 32 | Mtb FBA confirm 154 | GDH-TPI counter-2 102
CN(C)C(=O)c1cccc(-c2cccc3nccn23)c1	Mtb FBA inh 40.8 | Mtb FBA confirm 87.8 | GDH-TPI counter-2 58.5
Fc1ccc2nc(Nc3nc4cc5c(cc4s3)OCO5)sc2c1	Mtb FBA inh 38.3 | Mtb FBA confirm 55.5 | GDH-TPI counter-2 52.2
CC(C)(C)OC(=O)NCCCCCNC(=O)c1ncn2c1c(=O)[nH]c1ccccc12	Mtb FBA inh 87 | Mtb FBA confirm 42 | GDH-TPI counter-2 34
Cc1cccc(CNc2ncnc3ccc(-c4ccc5c(c4)OCO5)cc23)c1	none
CC(Oc1cc2oc(=O)c3c(c2cc1Cl)CCC3)C(=O)N1C[C@H]2C[C@@H](C1)c1cccc(=O)n1C2 (stereo partly drawn)	Mtb FBA inh 37.2 | Mtb FBA confirm 124.3 | GDH-TPI counter-2 111.3
Cc1ccc(CNC(=O)CN(C(=O)C2(C)CC(=O)N=C3C=CC=CN32)c2ccccc2)cc1 (stereo not drawn)	Mtb FBA inh 74 | Mtb FBA confirm inactive | GDH-TPI counter-2 inactive
Clc1ccc(CNc2cnccn2)cc1Cl	Mtb FBA inh 61 | Mtb FBA confirm inactive | GDH-TPI counter-2 inactive
COc1ccc(-c2oc3ccc(N4CCOCC4)cc3c2/C=C/c2ccc(OC)c(OC)c2)cc1	Mtb FBA inh 36, GDH-TPI counter-1 40 | Mtb FBA confirm active | GDH-TPI counter-2 176
CCOC(=O)Cc1csc(/N=C/c2c(O)n(-c3ccccc3C(F)(F)F)c(=O)c3ccccc23)n1	Mtb FBA inh 104.8 | Mtb FBA confirm 85.8 | GDH-TPI counter-2 58.4
Cc1ccc(OCC(=O)N/N=C/C=C/c2ccco2)cc1	none
Cc1[nH]c2ccccc2c1/C=N/NC(=O)c1cc(-c2cccs2)[nH]n1	none
O=C(c1ccc2c(c1)OCCO2)C1CCN(C(=O)Nc2ccccc2F)CC1	Mtb FBA inh 29 | Mtb FBA confirm 71 | GDH-TPI counter-2 62
CCN(CC)c1ccc2c(O)cc(=O)oc2c1	none
COc1ccc(S(=O)(=O)N2CCCCC2)cc1C(=O)N1CCCCCC1	none
COC(=O)C1CCN(S(C)(=O)=O)CC1	none
CC(C)(C)c1ccc(NC(=O)COC(=O)c2ccc([N+](=O)[O-])s2)cc1	none
Cc1ccc(C2Nc3ccccc3-c3nc4ccccc4n32)o1 (stereo not drawn)	Mtb FBA inh 82 | Mtb FBA confirm 119 | GDH-TPI counter-2 95
